This note sets out measurements from PubChem BioAssay (Tox21).

SMILES strings stand for the structures. Values without a mark were called inactive. Calls come from the whole dose curve.
% is set by controls: 0 for no effect and ±100 for the full control effect.

Acetylcholinesterase (Homo sapiens), sequence (P22303 whole entry, looked up): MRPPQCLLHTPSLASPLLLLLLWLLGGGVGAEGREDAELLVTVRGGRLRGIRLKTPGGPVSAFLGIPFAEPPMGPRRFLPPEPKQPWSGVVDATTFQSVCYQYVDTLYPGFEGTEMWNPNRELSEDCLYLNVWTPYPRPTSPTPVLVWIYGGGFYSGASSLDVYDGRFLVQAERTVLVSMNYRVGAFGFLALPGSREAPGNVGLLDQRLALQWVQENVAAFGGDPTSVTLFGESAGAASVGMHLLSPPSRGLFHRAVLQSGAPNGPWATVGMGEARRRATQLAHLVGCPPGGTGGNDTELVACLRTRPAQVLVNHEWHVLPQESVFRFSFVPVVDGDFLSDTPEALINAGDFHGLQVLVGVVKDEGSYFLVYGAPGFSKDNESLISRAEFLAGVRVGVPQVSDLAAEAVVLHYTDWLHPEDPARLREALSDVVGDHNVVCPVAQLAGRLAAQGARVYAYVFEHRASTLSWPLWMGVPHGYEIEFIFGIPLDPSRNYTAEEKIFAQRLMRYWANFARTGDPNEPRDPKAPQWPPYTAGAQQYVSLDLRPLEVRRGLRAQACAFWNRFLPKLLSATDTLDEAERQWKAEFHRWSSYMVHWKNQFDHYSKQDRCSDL

The test deals with Acetylcholinesterase (Homo sapiens) (UniProt P22303). Description: Acetylcholinesterase (AChE) small molecule antagonists: enzyme-based qHTS assay (AID 1347397). Note: nearly all actives have a fitted effect of over 55% in size. The settings on record: Potency: AChE enzyme activity inhibition; outcome: AChE enzyme activity inhibition; series mostly up to 115 µM; activity change, negative = inhibition: at the top concentration. Put shortly:
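Recombinant human AChE (50 mU/mL) preincubated with compound 30 min at room temperature; acetylthiocholine plus DTNB then added, and thiocholine formation read colorimetrically after 10 min at room temperature. DMSO served as vehicle control.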
In general terms: Quantitative high-throughput screening tests each substance at several concentrations.
In the case of `O=C(/N=N/C(=O)OCc1ccccc1)OCc1ccccc1`, the “activity change, negative = inhibition” value was -3.64%.
Regarding `CCO[Si](C)(OCC)OCC`, the “activity change, negative = inhibition” value was -0.354%.
To `CN(C)CCN(C)CCO` belongs 1.15%.
Turning to `CCCC(=O)OCC`, the “activity change, negative = inhibition” value is 0.576%.
As for `CC(=O)S[C@@H]1CC2=CC(=O)CC[C@]2(C)[C@H]2CC[C@@]3(C)[C@@H](CC[C@@]34CCC(=O)O4)[C@H]12`, the figure is -1.1%; as for `COC(C)=O`, 1.09%.
Take `COC(=O)C1=C(C)NC(C)=C(C(=O)OC(C)(C)CN(C)CCC(c2ccccc2)c2ccccc2)C1c1cccc([N+](=O)[O-])c1` (configuration not stated): the “activity change, negative = inhibition” value was 0% [at 53 µM].
Turning to `CCC(CC)CO`, the “activity change, negative = inhibition” value is 0.329%.
For `C[C@@H](O)[C@H]1C(=O)N2C(C(=O)O)=C([C@H]3CCCO3)S[C@H]12`, the “activity change, negative = inhibition” value is 0.54% [at 53 µM].
`COC(OC)(C(=O)c1ccccc1)c1ccccc1`: the “activity change, negative = inhibition” value is -0.782%.
Consider `CCCCCc1ccco1`, for which the “activity change, negative = inhibition” value was -12.7% [at 53 µM].
With `OCCCO`, the “activity change, negative = inhibition” value is -1.12%.
On to `Nc1cc(C(=O)O)c(O)c(S(=O)(=O)O)c1`, for which the “activity change, negative = inhibition” value is 3.01%.
For `CCN(CC)CC`, the “activity change, negative = inhibition” value was 0.274%.
On to `O=C(Oc1cccc2cccnc12)c1ccccc1`, for which the “activity change, negative = inhibition” value is 0.135% [at 53 µM].
To `O=C(O)CNC(=O)CNC(=O)CNC(=O)CSC(=O)c1ccccc1` belongs 0.97% [at 53 µM]; to `O=C1CC[C@@H](C(=O)O)N1`, 2.2% [at 53 µM].
On to `CC(=O)c1cnccn1`, for which the “activity change, negative = inhibition” value is -0.903%.
In the case of `C[C@@H](O)[C@H](N)C(=O)O`, the activity change, negative = inhibition was 0.985% [at 23.6 µM].
For `FC1(F)C(F)(F)C(F)(F)C2(F)C(F)(C1(F)F)C(F)(F)C(F)(F)C1(F)C(F)(F)C(F)(F)C(F)(F)C(F)(F)C12F` (configuration not stated), the “activity change, negative = inhibition” value was -1.03%.
As for `C=C(C)C(=O)OCCOCCOC(=O)C(=C)C`, the “activity change, negative = inhibition” value was 0.165%.
`CNC(=O)c1cnn(-c2nc(N)c3ncn([C@@H]4O[C@H](CO)[C@@H](O)[C@H]4O)c3n2)c1`: the “activity change, negative = inhibition” value was -1.95% [at 53 µM].
